Records with an inconclusive call do not appear. Active and inactive are the calls of the source. Calls follow the shape of the dose curve; as a rule, active = well fitted activation curve with a large enough effect; inconclusive = small, poorly fitted or top-dose-only effect; inactive = flat fitted curve, though single readings scatter.
Experiment: qHTS for Inhibitors of Cell Surface uPA Generation: FP59 Counterscreen for Cherry-picked Compounds
Conditions: FP59 anthrax toxin cytotoxicity counterscreen, cells; series mostly up to 115 µM
With `c1cncc(C2CCCCN2)c1` (stereo not given) the outcome was “inactive”. For `FC(F)(F)Oc1ccc(NC2=NCCCS2)cc1`, the outcome was “inactive”. With `O=c1[nH]c(=O)n(CCc2ccccc2)c(O)c1C=NC1CC1` the outcome was “inactive”. For `COCC(=O)N1Cc2ccccc2-n2nncc2C1`, the outcome was “inactive”. With `Cc1ccccc1O` the outcome was “inactive”. In the case of `O=c1[nH]c(=O)n(-c2ccc(Cl)cc2)c(O)c1C=Nc1ccc(S(=O)(=O)Nc2nccs2)cc1`, the outcome is reported as “inactive”. For `O=P1(NCCCl)OCCCN1CCCl` (stereo not given), the outcome was “inactive”. For `COC(=O)C1=C(c2cccc(OC)c2OC)C[C@@H]2CC[C@H]1N2C(=O)NC1CC1`, the outcome was “inactive”. In the case of `COc1ccc(-c2nn(CCC#N)cc2C(=O)Nc2ccccc2)cc1OC`, the outcome is reported as “inactive”. For `O=C(c1ccc(F)c([N+](=O)[O-])c1)N1CC2CC(C1)c1cccc(=O)n1C2` (stereo not given), the outcome was “inactive”. For `COc1ccccc1N1CCN(Cc2ccc(SC)cc2)CC1`, the outcome was “inactive”. With `COc1ccc(-c2nn(CCC#N)cc2C(=O)Nc2cccc([N+](=O)[O-])c2)cc1OC` the outcome was “inactive”. With `COc1ccccc1NC(=O)N1C[C@@H]2C[C@@H](C1)c1cccc(=O)n1C2` the outcome was “inactive”. With `CCOc1ccc(CN2CCN(C(=O)Cc3ccccc3)CC2)cc1` the outcome was “inactive”. For `Cc1ncc(CN2CCCC(C(=O)c3cccc(OC(C)C)c3)C2)s1` (stereo not given), the outcome was “inactive”. For `Cc1ccc(-n2c(O)c(C=NCCN3CCNCC3)c(=O)[nH]c2=S)cc1`, the outcome was “inactive”. For `CCOC(=O)c1ccc(N=Cc2c(O)n(-c3ccc(OC)cc3)c(=S)[nH]c2=O)cc1`, the outcome was “inactive”. In the case of `C[N+](C)(C)CCOC(=O)CBr`, the outcome is reported as “inactive”. With `Cc1cc(C(=O)NP(=O)(N2CCOCC2)N2CCOCC2)c(C)n1C1CC1` the outcome was “inactive”. With `CCCCCn1c(=O)c(C(=O)Nc2ccccn2)c(O)c2ccccc21` the outcome was “inactive”.
